NPR1 antag – antagonists of human natriuretic peptide receptor Npr1 | actives 1.6% (n = 76,000) | Potency, µM (titrated, usually from 46.3 µM), for the others: at the highest dose activity change, negative = inhibition, usual class: inhibitors | HEK293 hNpr1 GloSensor cGMP, ANP-stimulated luminescence | AID 1347048; calls by dose curve; further: on the % scale 0 is the no-effect control and ±100 the full control effect; nearly all actives have a fitted effect of over 60% in size
Target sequence (P16066 whole entry, looked up): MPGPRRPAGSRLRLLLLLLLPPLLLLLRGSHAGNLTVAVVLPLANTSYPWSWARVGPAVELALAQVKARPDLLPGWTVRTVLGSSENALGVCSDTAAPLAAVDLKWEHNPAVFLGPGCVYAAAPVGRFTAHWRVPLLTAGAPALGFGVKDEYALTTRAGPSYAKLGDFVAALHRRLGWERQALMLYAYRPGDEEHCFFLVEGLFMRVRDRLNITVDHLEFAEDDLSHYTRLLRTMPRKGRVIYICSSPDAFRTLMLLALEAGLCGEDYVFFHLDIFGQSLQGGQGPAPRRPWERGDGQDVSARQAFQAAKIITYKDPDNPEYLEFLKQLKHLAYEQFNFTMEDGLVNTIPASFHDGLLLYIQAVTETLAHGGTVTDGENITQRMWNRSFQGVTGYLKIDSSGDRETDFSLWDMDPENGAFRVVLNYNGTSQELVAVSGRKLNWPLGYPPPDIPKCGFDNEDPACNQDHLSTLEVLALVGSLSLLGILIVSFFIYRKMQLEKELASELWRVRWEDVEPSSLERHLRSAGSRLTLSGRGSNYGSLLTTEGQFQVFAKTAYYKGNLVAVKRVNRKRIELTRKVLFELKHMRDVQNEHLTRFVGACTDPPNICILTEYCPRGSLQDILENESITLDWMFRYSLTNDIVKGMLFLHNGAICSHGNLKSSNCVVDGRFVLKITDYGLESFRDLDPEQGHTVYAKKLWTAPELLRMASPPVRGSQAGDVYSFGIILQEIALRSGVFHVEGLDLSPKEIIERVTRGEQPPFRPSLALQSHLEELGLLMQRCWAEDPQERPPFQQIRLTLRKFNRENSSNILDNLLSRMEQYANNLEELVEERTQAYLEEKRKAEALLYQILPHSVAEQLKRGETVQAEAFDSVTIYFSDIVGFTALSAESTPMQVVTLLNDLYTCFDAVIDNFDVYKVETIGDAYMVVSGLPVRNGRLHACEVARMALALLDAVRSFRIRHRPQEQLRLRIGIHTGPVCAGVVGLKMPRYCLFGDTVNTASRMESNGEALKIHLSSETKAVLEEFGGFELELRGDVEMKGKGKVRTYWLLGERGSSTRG
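Compound pre-incubated 30 min at room temperature on GloSensor-loaded HEK293 cells stably carrying hNpr1 and the pGS-40F cGMP biosensor. Stimulation uses hNppA at 0.1 nM final; luminescence is taken at baseline and 20 min post-agonist.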
Luciferase inh – Photinus pyralis luciferase inhibition. P08659. purified P. pyralis luciferase, luminescence, biochemical. Potency, µM (highest dose often 115 µM), most hits filed as inhibitors. actives 2.5% (n = 76,000); further: on the % scale 0 is the no-effect control and ±100 the full control effect; nearly all actives have a fitted effect of over 65% in size
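Purified P. pyralis luciferase (10nM final) in 50mM Tris acetate pH 7.5, 10mM Mg acetate, 0.01% Tween-20, 0.05% BSA with 10uM D-luciferin and 10uM ATP. Compounds titrated qHTS. Luminescence imaged on CCD.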
NIH3T3 tox – kills NIH 3T3 cells | NIH 3T3 viability, CellTiter-Glo ATP luminescence, 48-72 h | Potency, µM (doses to about 96.7 µM), for the others: top-dose activity change, negative = cytotoxicity, usual class: inhibitors | actives 4.3% (n = 94,000) | AID 1345082; further: on the % scale 0 is the no-effect control and ±100 the full control effect; nearly all actives have a fitted effect of over 55% in size
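First NIH 3T3 cells are plated at 400 cells/well; next compound is pinned in; then plates incubate 48 or 72 hr at 37 °C; finally CellTiter-Glo is added and luminescence read after 10 min.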
HEK cytotox – HEK 293 cell cytotoxicity; HEK 293 viability, ATP luminescence (CellTiter-Glo), 48-72 h; Potency, µM (doses to about 115 µM), without a hit: top-dose activity change, negative = cytotoxicity, usual class: inhibitors; actives 6.6% (n = 94,000); further: on the % scale 0 is the no-effect control and ±100 the full control effect; nearly all actives have a fitted effect of over 60% in size
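Cytotoxicity was scored by loss of ATP-coupled luminescence (CellTiter-Glo) in HEK 293 cells. Compound treatment ran 48 or 72 hr at 37 degree Celsius, 5% CO2, 95% humidity.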
Npr1 antag conf – hNpr1 antagonism, confirmation assay; shares compounds with NPR1 antag; HEK293 hNpr1 cGMP GloSensor luminescence, ANP-stimulated; Potency, µM (titrated, usually from 57.6 µM), inactives show at the highest dose activity change, negative = inhibition, usual class: inhibitors; actives 76% (n = 1,400); AID 1347044; calls by dose curve; further: nearly all actives have a fitted effect of over 70% in size
NPR2 antag – antagonizes human Npr2, subtype selectivity check. shares compounds with NPR1 antag. HEK293 hNpr2 GloSensor cGMP luminescence, CNP-stimulated. Potency, µM (titrated, usually from 57.6 µM), for inactives: at the top dose activity change, negative = inhibition, most hits filed as inhibitors. actives 67% (n = 1,400). AID 1347046; calls by dose curve; further: nearly all actives have a fitted effect of over 70% in size
FLuc counter – FLuc enzyme inhibition, Npr1 counter-screen; shares compounds with NPR1 antag; purified FLuc enzyme, luminescence, Km substrate; Potency, µM (series often up to 57.6 µM), for the others: at the highest dose activity change, negative = inhibition, most hits filed as inhibitors; actives 0.7% (n = 1,400); further: 0% is about no effect
GloSensor ctrl – control cell line activity, Npr1 antagonist counter-screen; shares compounds with NPR1 antag; HEK293 GloSensor cGMP, SNP-stimulated, luminescence; Potency, µM (series often up to 57.6 µM), without a hit: at the highest dose activity change, negative = inhibition, usual class: inhibitors; actives 69% (n = 1,400); AID 1347051; calls by dose curve; further: on the % scale 0 is the no-effect control and ±100 the full control effect; nearly all actives have a fitted effect of over 70% in size
* hit, by the source's call; i = inactive; ? = inconclusive; nt = no result given; [ ] = remark or other dose. An excerpt weighted towards active compounds, which were near 11% of everything screened. Unless noted, the call rests on the fitted dose curve; in most records, active means well fitted curve in the direction sought with a large enough effect; inconclusive means small, poorly fitted or top-dose-only effect, or another doubt; inactive means no such curve, though single readings can be large; an effect the other way counts as inactive or inconclusive. Potency means the concentration at half of the fitted maximal effect.

SMILES	NPR1 antag	Luciferase inh	NIH3T3 tox	HEK cytotox	Npr1 antag conf	NPR2 antag	FLuc counter	GloSensor ctrl
O=C(Cc1cccc(F)c1)N1CCC2(CC1)CC(N(Cc1ccccc1)C1CC1)CCO2 (stereo not drawn)	3.5%	i	?	?	nt	nt	nt	nt
CCC(=O)N1CCc2c(C(=O)NCCOC)cccc21	-1.1%	i	0.3%	11.7%	nt	nt	nt	nt
CC(=O)N1CCNc2cc(NCc3ccc(F)cc3)ncc2C1	-10.0%[70.6 µM]	?	-43.1%[138 µM]	-54.8%[172 µM]	nt	nt	nt	nt
CN(Cc1ccccc1)C(=O)c1coc(CN2CCN(c3ccccc3F)CC2)n1	-6.0%	i	-22.1%	?	nt	nt	nt	nt
O=C(N[C@H]1CO[C@H]2[C@@H]1OC[C@@H]2n1nnnc1Oc1ccc(-n2ccnc2)cc1)c1ccc(C(F)(F)F)cc1	11.2µM*	i	-33.1%	35.5µM*	17.2µM*	13.7µM*	2.5%	15.3µM*
Cc1nn2c(c1-c1ccccc1Oc1ccccc1)N(C(=O)Cc1cccc(F)c1)CCC2	?	i	39.8µM*	?	?	?	1.4%	-23.1%
O=C1COc2ccc(Nc3ccc(Cl)cc3)nc2CN1Cc1nc2ccccc2s1	?	i	39.8µM*	31.6µM*	?	?	-3.1%[86.2 µM]	?
O=[S+]([O-])(Nc1ccccc1)c1ccc2c(c1)OCCN(Cc1ccncc1)C2	?	i	?	?	39.6µM*	35.3µM*	-1.6%[86.2 µM]	31.4µM*
CC(NC(=O)C1CCN(c2cc(C(F)(F)F)ncn2)CC1)c1ccccc1 (stereo not drawn)	-29.2%	i	?	-27.4%	nt	nt	nt	nt
CO[C@H]1CN(C2CCN(C(=O)CCC3CCCC3)CC2)[C@H]1c1cccnc1	nt	nt	-35.7%	?	nt	nt	nt	nt
CSc1ccc(-c2cccc(CN3CCC(NC(=O)c4ccc(C)cc4)CC3)c2)cc1	nt	nt	-9.1%	-3.2%	nt	nt	nt	nt
COc1cccc(CN2CCOC3(CCN(Cc4ccc(C#N)cc4)CC3)C2=O)c1	?	i	?	?	35.3µM*	39.6µM*	2.5%[86.2 µM]	35.3µM*
O=C(c1ccc(F)cc1Cl)N1CCC(Cc2nc(-c3ccccc3)no2)CC1	5.62µM*	i	?	?	5.44µM*	5.44µM*	-1.0%	4.32µM*
CCOc1ccc(C(=O)N2CCCN(c3cc(-c4ccc(F)cc4)[nH]n3)CC2)cc1	22.4µM*	i	?	31.6µM*	27.3µM*	?	0.5%	21.7µM*
O=C(c1cccc(F)c1)N1CCN(c2cc(-c3ccc(Cl)cc3)[nH]n2)CC1	?	i	?	?	24.3µM*	?	-4.5%	?
Cc1ccc(-c2noc(CCCC(=O)N3CCC(CCOc4ccccc4F)C3)n2)cc1 (stereo not drawn)	4.47µM*	i	?	?	17.2µM*	19.3µM*	-2.6%	15.3µM*
O=C(c1cccnc1)N1CCC2(CC1)NCCc1c2[nH]c2ccccc12	16.5%	i	-14.8%	-5.5%	nt	nt	nt	nt
COc1ccc2[nH]c3c(c2c1)CCN(C)C31CCN(C(=O)c2ccccc2)CC1	9.4%	i	?	?	nt	nt	nt	nt
O=c1[nH]c(C2CCCN(Cc3cccc(-c4cccnc4)c3)C2)nc2ccc(F)cc12 (stereo not drawn)	-29.3%	i	?	?	nt	nt	nt	nt
